Reference: PubChem BioAssay (NCATS)
Inconclusive results are not listed. Unmarked numbers belong to inactive results. Calls come from the whole dose curve; as a rule, active = well fitted cell-killing curve with a large enough effect; inconclusive = small, poorly fitted or top-dose-only effect, or effect the other way; inactive = flat fitted curve, though single readings scatter.

system: CASKI; assay: Primary qHTS to identify gynecologic anti-cancer compounds using libraries of approved drugs and bioactive compounds (AID 1345084); details: Gynecologic cancer cell panel viability, ATPlite luminescence, 48 h; series mostly up to 57.5 µM; activity change, negative = cytotoxicity: at the top concentration; note: nearly all actives have a fitted effect of over 55% in size
Summary of the method: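 Cells, 1,000 per well, plated 16 h, then exposed 48 h at 37 C to compounds. Viability by ATPlite luminescence after 15 min at room temperature.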
% is set by controls: 0 for no effect and ±100 for the full control effect.

| SMILES | activity change, negative = cytotoxicity |
| --- | --- |
| COC(=O)C1=CO[C@@H](O[C@@H]2O[C@H](CO[C@@H]3O[C@H](CO)[C@@H](O)[C@H](O)[C@H]3O)[C@@H](O)[C@H](O)[C@H]2O)[C@@H]2C(CO)=CC[C@H]12 | 15.3% [at 25.3 µM] |
| CSCC1OC(n2cnc3c(=O)[nH]cnc32)C(O)C1O (configuration not stated) | -4.74% |
| COc1cc(C)c(C(=O)OC2C(C)OC(OC3CCC(C)C4C3C=C(C)C3/C(C)=C\CC/C(C)=C/C5(C)C=C(C(=O)O)C(C)CC56OC(=O)/C(=C(\O)C34C)C6=O)C(O)C2O)c(OC)c1 (configuration not stated) | 0.731% [at 11.6 µM] |
| OC[C@H]1O[C@@H](OCc2ccccc2)[C@H](O[C@@H]2OC[C@@H](O)[C@H](O)[C@H]2O)[C@@H](O)[C@@H]1O | 21.3% [at 25.3 µM] |
| Nc1ccc(-n2nc(C(F)(F)F)cc2C(F)(F)F)cc1 | 7.74% |
| Oc1ccc(CC2NCCc3cc(O)c(O)cc32)cc1 (configuration not stated) | -0.85% |
| NCCCCN(Cc1nc2ccccc2[nH]1)[C@H]1CCCc2cccnc21 | -8.27% [at 25.3 µM] |
| C/C(=C\C1CCC(C)C2CCC3(C)OC123)C(=O)O (configuration not stated) | 8.1% |
| CC1=C2C3OC(=O)C(C)C3(O)CCC2(C)CCC1 (configuration not stated) | 15.5% |
| O=C(N[C@H](Cc1ccccc1)C(=O)O)c1sc2cc(F)ccc2c1Cl | 2.93% |
| CC(=O)c1ccc(O[C@@H]2O[C@H](CO[C@@H]3OC[C@@H](O)[C@H](O)[C@H]3O)[C@@H](O)[C@H](O)[C@H]2O)cc1 | 9.25% [at 25.3 µM] |
| C=C1C[C@H](O)[C@@H](O)[C@@]2(C)C1[C@@H](O)[C@H]1OC(=O)C3[C@@H](C)[C@@H](O)[C@H](O)C2[C@]31C (some centres not stated) | -2.35% [at 38.5 µM] |
